The full ranking holds about 110,000 compounds; the median of “z-score” is about -0.1, and the highest 2% start at about 2. The sample as a whole holds a higher share of the highest values than the screen did. Active and inactive are the calls of the source.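 The calls were made as follows: active = z-score in the third read window above 3 or below -3; inactive = the rest.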
target: Metabotropic glutamate receptor 8 (Rattus norvegicus) (UniProt P70579); experiment: mGluR8 Gi/Go-coupled signaling modulation – cell-based, rat, thallium flux, HTS, primary screen (AID 488969); conditions: HEK293 rat mGluR8, GIRK (G protein-gated inwardly rectifying potassium channel) thallium flux, FluoZin2; at 10 µM; stronger effect = higher value
Sequence (P70579 whole entry, looked up): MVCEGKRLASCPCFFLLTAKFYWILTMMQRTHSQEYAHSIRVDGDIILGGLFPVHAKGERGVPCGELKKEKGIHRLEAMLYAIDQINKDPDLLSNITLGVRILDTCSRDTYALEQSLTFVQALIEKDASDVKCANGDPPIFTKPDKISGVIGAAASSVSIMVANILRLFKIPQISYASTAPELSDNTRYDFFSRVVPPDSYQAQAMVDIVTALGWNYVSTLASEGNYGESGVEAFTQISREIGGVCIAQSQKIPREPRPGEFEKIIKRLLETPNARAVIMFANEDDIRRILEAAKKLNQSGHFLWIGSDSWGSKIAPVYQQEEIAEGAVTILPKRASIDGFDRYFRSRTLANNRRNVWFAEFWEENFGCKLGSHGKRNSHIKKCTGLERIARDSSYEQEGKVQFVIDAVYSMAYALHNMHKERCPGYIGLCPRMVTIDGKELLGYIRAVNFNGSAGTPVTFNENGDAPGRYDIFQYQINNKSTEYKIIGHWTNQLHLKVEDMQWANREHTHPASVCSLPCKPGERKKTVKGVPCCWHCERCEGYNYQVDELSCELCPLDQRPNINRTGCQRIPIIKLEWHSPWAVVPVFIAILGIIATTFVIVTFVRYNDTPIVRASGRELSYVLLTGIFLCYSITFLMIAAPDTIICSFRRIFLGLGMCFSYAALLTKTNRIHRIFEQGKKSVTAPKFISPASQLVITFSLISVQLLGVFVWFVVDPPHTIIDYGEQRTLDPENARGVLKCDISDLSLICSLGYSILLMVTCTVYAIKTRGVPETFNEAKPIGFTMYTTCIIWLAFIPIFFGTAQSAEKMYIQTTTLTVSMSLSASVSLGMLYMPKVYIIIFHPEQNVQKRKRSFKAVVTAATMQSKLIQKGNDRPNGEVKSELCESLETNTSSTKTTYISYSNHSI

| Compound | z-score |
| --- | --- |
| S=C1CN=C(c2ccccc2)c2cc(Cl)ccc2N1 | 4.29 (active) |
| Cn1cccc1CNCCc1ccccc1 | 6.88 (active) |
| CCOC(C(=O)OCCC[N+](C)(CC)CC)(c1ccccc1)c1ccccc1 | 0.315 |
| CCCC(=O)Nc1cc(C(=O)N2CCC3(CC2)OCCO3)ccc1S(=O)(=O)c1ccc(C)cc1 | -0.0584 |
| CCOc1ccc(-n2c(O)c(C=NCCCn3ccnc3)c(=O)[nH]c2=O)cc1 | 0.0171 |
| CCN1C(=O)C(=Cc2cc(C)n(C3CC3)c2C)C(=O)N(CC)C1=S | -0.0808 |
| CCCCn1c(C)c(C(=O)OCC)c2c(CN3CCOCC3)c(O)ccc21 | 4.12 (active) |
| CCOC(=O)N(C)c1ccc(C(O)(C(=O)OCC)C(F)(F)F)cc1 (centres undefined) | -0.0433 |
| CCCCN1C(=O)/C(=C/C=C/c2ccco2)C(=O)NC1=S | 0.136 |
| OC(Cc1ccccc1)(c1ccccc1)C1CN2CCC1CC2 (centres undefined) | 2 |
| CCOC(=O)c1c(C)n(CCOC)c2ccc(O)cc12 | 0.821 |
| CCOC(=O)C1C2NC(=O)N(Cc3ccccc3)C1(C)Oc1c(OC)cccc12 (centres undefined) | 0.0221 |
| CCOC(=O)c1c(C)n(CCN2CCN(C)CC2)c2ccc(OC)cc12 | 1.21 |
| OC12Oc3ccccc3C=C1N1CCC2CC1 (centres undefined) | 2.17 |
| COC(=O)C(O)(c1ccc(NC(=S)NC(=O)c2ccccc2)cc1)C(F)(F)F (centres undefined) | 0.443 |
| CCOc1ccc(N=Cc2c(O)n(C(C)(C)C)c(=O)[nH]c2=O)cc1 | -0.283 |
| C/C(=N\Nc1ccccc1)c1c(O)n(C)c(=O)n(C)c1=O | 3.74 (active) |
| CCn1c(P(C)(=O)O)nc2ccccc21 | -0.338 |
| CNC(=O)OCCc1n(C)cc[n+]1C | -0.193 |
| c1ccc2c(CCNCc3ccc4c(c3)OCO4)c[nH]c2c1 | 2.19 |

| Compound | z-score |
| --- | --- |
| N=Cc1c(O)n(-c2cccc(Cl)c2)c(=O)[nH]c1=O | 0.745 |
| CC1=NN(c2ccccc2)C(=O)C1/C=C1\C(=O)NC(=O)N(c2cc(C)cc(C)c2)C1=O (centres undefined) | -0.0364 |
| COc1cccc(-n2c(O)c(C=NCc3ccc4c(c3)OCO4)c(=O)[nH]c2=O)c1 | -0.566 |
| CCS(=O)(=O)NCc1nnc2n1-c1ccc(Cl)cc1C(c1ccccc1)=NC2 | -0.148 |
| O=c1c(C=NCCN2CCNCC2)c(O)n(C2CCCCC2)c(=O)n1C1CCCCC1 | 2.42 |
| O=C(NC(Oc1ccccc1)C(Cl)(Cl)Cl)c1ccccc1 (centres undefined) | -0.149 |
| CCC(COC(=O)NC)NC(=O)Oc1cccc(C)c1 (centres undefined) | -0.336 |
| CC(C)c1cccc(C(C)C)c1OCCn1ccnc1 | 2.23 |
| CC(=NCC1CCCO1)c1c(O)n(-c2ccccc2)c(=O)[nH]c1=O (centres undefined) | 0.0257 |
| Cc1ccc(C)c(C2(O)CC(C)N(C)CC2C)c1 (centres undefined) | 0.0958 |
| Cn1cccc1/C=C1/C(=O)NC(=O)N(Cc2ccccc2)C1=O | -0.709 |
| Cc1nn(C2CCOC(C)(C)C2)c2c1C(c1ccc(OC(C)C)cc1)SCC(=O)N2 (centres undefined) | -0.843 |
| O=C(COC(=O)Cc1ccccc1)NC12CC3CC(CC(C3)C1)C2 | -0.0902 |
| CN1CCN(Cc2nnc3n2-c2ccc(Cl)cc2C(c2ccccc2)=NC3)CC1 | -0.238 |
| O=C1CN=C(c2ccccc2)c2ccccc2N1Cc1ccc(C(F)(F)F)cc1 | 0.646 |
| CCS(=O)(=O)N1CCCC(C(=O)N2CCC3(CC2)OCCO3)C1 (centres undefined) | 0.0065 |
| O=C1C2CCCN2C(c2ccc(Cl)c(Cl)c2)N1c1ccccn1 (centres undefined) | -0.0899 |
| Cc1cc(C=C2C(=O)N(C)C(=S)N(C)C2=O)c(C)n1C1CCCCC1 | -0.45 |
| CC(C)CN(CC(C)C)c1ccc(C=C2C(=O)NC(=S)NC2=O)cc1[N+](=O)[O-] | 2.35 |
| COc1cc2[nH]c(=O)n(-c3cccc(Cl)c3)c(=O)c2cc1OC | -0.0317 |

| Compound | z-score |
| --- | --- |
| CON(C)C(=O)Nc1ccc(Cl)cc1 | 0.516 |
| Clc1ccc2c(c1)C(c1ccccc1Cl)=NCc1nnc(N3CCN(CCSc4ccccc4)CC3)n1-2 | -0.487 |
| CC(=O)Nc1ccc(OC(=O)c2ccccc2N)cc1 | 0.06 |
| CNCC1(c2ccccc2)CCCC1 | 0.566 |
| O=C(CN1CCOCC1)c1cccc2ccccc12 | -0.17 |
| COc1ccc(-n2c(=O)[nH]c3ccccc3c2=O)cc1 | 0.343 |
| Cc1ccccc1C1=NCC(=S)Nc2ccc(Cl)cc21 | 4.39 (active) |
| CC(=O)OC1C2CCC1C(N1CCCC1)CC2 (centres undefined) | -0.278 |
| CCCNS(=O)(=O)c1ccc(OCC(=O)N2CCN(Cc3ccc4c(c3)OCO4)CC2)cc1 | -0.266 |
| Cc1cc(C=C2C(=O)NC(=S)NC2=O)c(C)n1-c1ccc2c(c1)OCO2 | -0.495 |
| CN1/C(=C\C=C\C2=[N+](C)c3ccc4ccccc4c3C2(C)C)C(C)(C)c2ccccc21 | 5.85 (active) |
| CSCc1nnc2n1-c1ccc(Cl)cc1C(c1ccccc1)=NC2 | -0.724 |
| CCC(=O)OC1(c2cccc(C)c2)CC(C)N(C)CC1C (centres undefined) | 0.852 |
| C[N+]1=C(/C=C/Nc2ccccc2)C(C)(C)c2ccccc21 | -1.45 |
| CC(C)OC12Oc3ccccc3C=C1N1CCC2CC1 (centres undefined) | 1.77 |
| O=C(CN1C(=O)CN=C(c2ccccc2)c2ccccc21)NCc1ccco1 | -0.206 |
| CCCCN1C(=N)C(CC)(CC)C(=O)NC1=O | -0.0121 |
| CCC(CC)C1C(C#N)=C(N)Oc2c1c(=O)oc1ccccc21 (centres undefined) | -0.103 |
| CCOC(=O)C(O)(c1ccc(N(CC)S(=O)(=O)c2ccc(C)cc2)cc1)C(F)(F)F (centres undefined) | 2.37 |

— PubChem BioAssay AID488969 (Vanderbilt High Throughput Screening Facility, 2010)
